Only some compounds are listed: those with a hit (about 13% of all), similar ones and a draw of the others.
USP28 block = inhibitors of human USP28 deubiquitinase. 3% of 47,000 active. inhibition, % at 25 µM. purified USP28, Ub-rhodamine cleavage fluorescence, 30 min. Q96RU2
USP17 inh = blocks human USP17 ubiquitin-rhodamine cleavage. A8MUK1. purified USP17, Ub-rhodamine cleavage fluorescence, 3 h. inhibition, % at 50 µM. 6.5% of 47,000 active
USP8 block = human USP8 deubiquitinase inhibition; purified USP8, Ub-rhodamine cleavage fluorescence, 30 min; AID 1645853; inhibition, % at 20 µM; 4.2% of 47,000 active; P40818
Target sequence (P40818 whole entry, looked up): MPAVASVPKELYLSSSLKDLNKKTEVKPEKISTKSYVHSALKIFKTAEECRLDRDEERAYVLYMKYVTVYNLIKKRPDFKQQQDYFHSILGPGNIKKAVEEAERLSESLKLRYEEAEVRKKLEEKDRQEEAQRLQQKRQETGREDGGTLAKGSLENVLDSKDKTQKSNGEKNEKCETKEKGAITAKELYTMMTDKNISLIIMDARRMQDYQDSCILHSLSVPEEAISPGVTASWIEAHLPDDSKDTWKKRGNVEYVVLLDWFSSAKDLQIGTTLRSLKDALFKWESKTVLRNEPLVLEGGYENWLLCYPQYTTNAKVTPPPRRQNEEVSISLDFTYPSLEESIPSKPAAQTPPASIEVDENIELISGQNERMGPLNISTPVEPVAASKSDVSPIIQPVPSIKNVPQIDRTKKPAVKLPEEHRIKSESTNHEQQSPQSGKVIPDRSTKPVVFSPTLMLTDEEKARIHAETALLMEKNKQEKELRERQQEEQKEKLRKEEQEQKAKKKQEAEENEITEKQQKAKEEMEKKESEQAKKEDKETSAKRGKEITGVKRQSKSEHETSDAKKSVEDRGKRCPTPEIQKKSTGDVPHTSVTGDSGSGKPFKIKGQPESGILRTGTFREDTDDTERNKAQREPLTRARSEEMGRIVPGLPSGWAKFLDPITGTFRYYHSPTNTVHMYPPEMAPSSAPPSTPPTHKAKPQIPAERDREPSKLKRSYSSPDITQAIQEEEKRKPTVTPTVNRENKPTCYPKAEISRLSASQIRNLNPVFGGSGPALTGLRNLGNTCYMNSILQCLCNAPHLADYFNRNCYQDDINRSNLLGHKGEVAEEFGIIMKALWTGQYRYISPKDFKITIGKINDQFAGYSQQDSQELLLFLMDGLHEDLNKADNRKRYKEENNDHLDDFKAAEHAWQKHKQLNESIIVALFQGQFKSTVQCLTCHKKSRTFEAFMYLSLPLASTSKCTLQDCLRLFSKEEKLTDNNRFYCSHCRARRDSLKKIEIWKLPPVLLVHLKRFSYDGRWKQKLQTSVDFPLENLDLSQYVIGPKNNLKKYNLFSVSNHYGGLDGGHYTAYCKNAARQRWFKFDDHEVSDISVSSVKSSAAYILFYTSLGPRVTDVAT
USP30 inh = blocks human USP30 ubiquitin-rhodamine cleavage; AID 1645860; purified USP30, Ub-rhodamine cleavage fluorescence; 5.3% of 47,000 active; inhibition, % at 25 µM
An asterisk follows results filed as active; . = no result shown. Cut-off read from the data, not from the text of the source: active = inhibition above about 30%; inactive = the rest.

SMILES | USP28 block | USP17 inh | USP8 block | USP30 inh
Cc1cccc(C(=O)OCC(=O)NCCc2ccccc2)c1O | 8 | 13 | 15 | 14
O=C1C(=NCC(F)(F)F)N[C@@H]2[C@@H](O)[C@@H](O)[C@H](O)[C@@H](CO)N12 | -3 | -21 | -179 | -1
Cc1ccc(-n2nc3c(c2-n2cccc2)CN(C(=O)c2ccc[nH]c2=O)C3)c(C)c1 | -20 | -20 | -165 | -78
Cc1cccc(OCCn2c(NC(=O)c3ccc(Cl)cc3)nc3ccccc32)c1 | 12 | 19 | 66* | 28
CCc1ccc(OCC(=O)NS(=O)(=O)c2ccccc2)cc1 | -5 | -3 | 3 | -6
Cc1ccc(S(=O)(=O)N2CCCC(c3nc(-c4cccnc4)no3)C2)cc1C (stereo unspecified) | -7 | -5 | -6 | -3
COc1ccc(S(=O)(=O)N2CCC3(CC2)CC3c2nc(-c3cccnc3)no2)c(C)c1 (stereo unspecified) | 5 | 19 | 1 | 36*
CCNC(=O)C1CCCN(S(=O)(=O)c2cc(-c3noc(C)n3)cs2)C1 (stereo unspecified) | -1 | 0 | 1 | 0
Cc1cc(NC(=O)Cn2c(C)cc(-c3nnc(C4CC4)o3)c2C)ccc1F | 30 | 35* | 0 | 44*
CCc1ccc2[nH]c3c(c(=O)c2c1)CN(CC(=O)NCc1ccc2c(c1)OCO2)CC3 | 19 | 70* | 21 | 24
Cc1ccc(-c2csc3ncnc(OCc4ccc(C#N)cc4)c23)cc1 | 18 | 10 | 7 | -23
CN(C(=O)c1noc2c1CCc1sccc1-2)c1ccccc1F | -2 | -7 | -7 | -4
O=C(CN1C=NC2=NS(=O)(=O)c3ccccc3N21)Nc1cc(F)ccc1F | 10 | 76* | 23 | 18
CC1CCN(c2cc(-n3cnc(C(=O)N4CCCC(C)C4)c3)ncn2)CC1 (stereo unspecified) | 62* | 1 | -1 | 0
COc1ccc(-c2cc(CC3(C(=O)O)CCCN(C(=O)C4CC4)C3)on2)cc1 (stereo unspecified) | 9 | 10 | 12 | 13
O=C(CSc1nc(=O)n2ccccc2n1)Nc1ccc(F)cc1F | 8 | 7 | 15 | 9
COc1ccc(/C=C(/C(=O)NCCC(C)C)c2ccccc2)cc1 | 16 | 19 | 8 | 14
CCOC(=O)c1noc2nc(C)nc(NCc3ccccc3OC)c12 | 13 | 21 | 43* | 11
Nc1c(C(=O)CSc2n[nH]c(-c3ccccc3F)n2)c(=O)[nH]c(=O)n1C1CC1 | 7 | -18 | 10 | -199
Cc1ccc(-c2nc(CN3CCC(C(=O)NCc4ccccc4F)CC3)no2)cc1 | -3 | 3 | 0 | -25
CCOC(=O)N1CCN(S(=O)(=O)c2ccc(C(=O)Nc3ccc(S(N)(=O)=O)cc3)cc2)CC1 | 1 | 25 | 9 | 18
COc1ccc(CC(=O)N2CCC([C@@H]3C[C@H](C(F)F)n4nc(C)cc4N3)CC2)cc1C | -14 | -60 | -289 | -15
COc1cc(Cl)c(C)cc1NC(=O)c1nc(-c2ccncc2)no1 | 14 | 40* | 0 | 34*
O=C(Nc1cccc(-c2nc3cnccc3o2)c1)c1ccc(Br)o1 | 3 | 25 | 66* | 31*
O=C(Cn1c(=O)n(Cc2ccco2)c(=O)c2ccc(C(=O)NC3CCCC3)cc21)NCc1ccco1 | 28 | 55* | 45* | -15
SMILES | USP28 block | USP17 inh | USP8 block | USP30 inh
CC1c2cc3c(cc2CCN1CC(=O)Nc1cc(Cl)ccc1-n1cncn1)OCCCO3 (stereo unspecified) | -9 | 19 | 47* | -25
Cc1ccc(CNC(=O)c2cccc(-c3cnc(NC4CCCCC4)nc3)c2)cc1 | 0 | -2 | -17 | -9
C[C@@H]1CC[C@]2(C(=O)O)CC[C@]3(C)C(=CCC4[C@@]5(C)CC[C@H](O)C(C)(C)C5CC[C@]43C)C2[C@H]1C (stereo partly specified) | 9 | 4 | 2 | 35*
Cc1ccc2c(c1)CCCN2C(=O)c1cn(Cc2ccccc2)nc1-c1cccnc1 | -33 | -10 | 53* | -168
O=C(Cc1cccc2ccccc12)N1CCC(Cc2ccccc2)CC1 | 4 | 20 | 10 | 44*
Cc1nc(-c2ccccc2)nc2c1CC(=O)N2Cc1cccnc1 | -74 | -11 | 52* | -301
COc1ccc(-n2c(=O)c(CCC(=O)O)nc3ccccc32)cc1 | -7 | 50* | 15 | -45
Cc1ccccc1NC(=O)Cn1cc(S(=O)(=O)N2CCCCC2)ccc1=O | 6 | 13 | 15 | 16
Cc1ccc(C(C(=O)NC2CCCCC2)N(C(=O)CCCC(=O)Nc2ccccn2)c2ccc(C)cc2C)cc1 (stereo unspecified) | 5 | 49* | -3 | 27
C[C@@H]1OC2=C(C(=O)c3cccc(O)c3C2=O)[C@H](O)[C@@H]1O | 71* | 80* | 63* | 6
COc1ccc(C(=O)Nc2ccccc2C(=O)NCc2ccccc2)cc1 | 23 | 16 | 16 | 92*
CC(=O)Nc1ccc(N(C(=O)c2cnccn2)C(C(=O)NC2CCCCC2)c2ccc(Cl)cc2)cc1 (stereo unspecified) | -22 | 20 | -39 | -15
O=C(c1cccc(C(F)(F)F)c1)c1nnc(-c2ccc(Cl)cc2)o1 | 2 | 7 | 0 | 5
COc1cccc(OCC(O)CNc2ccc(Cl)cc2)c1 (stereo unspecified) | -8 | 5 | 37* | -15
Cc1cc(NC(=O)CSc2nnc(-c3cccc(Cl)c3)o2)no1 | 3 | 49* | 2 | 13
CN(CCc1ccccn1)C(=O)c1sc2ccccc2c1Cl | . | 5 | 1 | .
O=C(c1cnco1)N1CCCCC1c1ncc(Cc2ccccc2)o1 (stereo unspecified) | -5 | -11 | -64 | -18
Cc1oc(-c2ccc(Cl)cc2)cc1C(=O)NCc1ccccn1 | -7 | -18 | -11 | -18
Cc1ccc(C(=O)Nc2ccc([C@@H](O)[C@H]3COCC(=O)N3)cc2)cc1 | 27 | 1 | 6 | -3
O=S(=O)(c1ccc(F)cc1)N1CCN(c2nnnn2-c2ccccc2)CC1 | -14 | -5 | -15 | -12
O=C(Cc1ccccc1)N1CCN(c2ccnc3cc(Cl)ccc23)CC1 | 2 | -2 | -42 | 20
COc1ccc(Cl)cc1C(=O)N1CCC(c2nc(C)c3c(n2)N(C)C(=O)CC3)C1 (stereo unspecified) | -16 | -21 | -34 | -32
O=C(CCc1ccccc1)N(CC1CCCO1)c1nc2ccccc2s1 (stereo unspecified) | 22 | 21 | 6 | 56*
O=C(Nc1cccc2ccccc12)N1CCC(c2nc3c(nnn3Cc3ccc(F)cc3)c(=O)[nH]2)CC1 | 38* | 91* | 97* | 36*
COCCCNC(=O)c1ccc(Cn2c(=O)c3ccccc3n(CC(=O)NCc3ccco3)c2=O)cc1 | -3 | -34 | -22 | -5
Cc1ccc2cc(CCNC(=O)c3ccccc3Br)c(=O)[nH]c2c1 | 2 | 48* | 2 | -14
COc1cc(-n2cnc3cc(C(=O)NCCN4CCOCC4)ccc32)cc(OC)c1OC | 3 | 8 | 8 | 0
COc1ccc(-c2onc(C)c2C)cc1S(=O)(=O)NCc1ccccc1 | -3 | -40 | 1 | 1
COc1ccc(-c2nc3nc(C)c(Cc4ccccc4)c(=O)n3[nH]2)cc1 | 19 | 74* | 7 | 51*
COCCN1C(=O)c2ccccc2C(C(=O)Nc2ccc3c(c2)OCO3)C12CCCC2 (stereo unspecified) | 23 | 45* | 69* | 9

High-throughput results (PubChem)
